# Legend:
# Assay in all cases: SPOT peptide array binding signal intensity (averaged, normalized) (arbitrary units (background-subtracted, floor 0; scale differs between SH3 domains)); higher = stronger binding of the SH3 domain to the peptide
# AgAbp1 = target: AgAbp1
# Procedure, shortened: (§1)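 Spot intensities were captured after detection with anti-GST antibody, an HRP-linked anti-mouse secondary and luminol, and quantified with Genespotter. The probes were GST-fused SH3 domains from four yeast species, produced in E. coli BL21(DE3), purified on glutathione Sepharose and incubated at 10 μg/ml overnight at 4°C on cellulose-bound synthetic 15-mer peptides with cysteines replaced by serines. Binding signal is the normalized, background-subtracted spot intensity averaged over replicates, and its arbitrary units differ between domains.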
# AgBbc1 = target: AgBbc1
# Procedure, shortened: as §1
# AgBem1-D1 = target: AgBem1-D1
# Procedure, shortened: as §1
# AgBzz1-D1 = target: AgBzz1-D1
# Procedure, shortened: as §1
# AgBzz1-D2 = target: AgBzz1-D2
# Procedure, shortened: as §1
# AgCyk3 = target: AgCyk3
# Procedure, shortened: as §1
# AgFus1 = target: AgFus1
# Procedure, shortened: as §1
# AgHof1 = target: AgHof1
# Procedure, shortened: as §1
# AgHse1 = target: AgHse1
# Procedure, shortened: as §1
# AgLsb1 = target: AgLsb1
# Procedure, shortened: as §1
# AgLsb4 = target: AgLsb4
# Procedure, shortened: as §1
# AgMyo5 = target: AgMyo5
# Procedure, shortened: as §1
# AgNbp2 = target: AgNbp2
# Procedure, shortened: as §1
# AgRvs167 = target: AgRvs167
# Procedure, shortened: as §1
# AgSho1 = target: AgSho1
# Procedure, shortened: as §1
# AgSla1-D1-D2 = target: AgSla1-D1-D2
# Procedure, shortened: as §1
# AgSla1-D3 = target: AgSla1-D3
# Procedure, shortened: as §1
# CaAbp1-D1 = target: CaAbp1-D1
# Procedure, shortened: as §1
# CaAbp1-D2 = target: CaAbp1-D2
# Procedure, shortened: as §1
# CaBbc1 = target: CaBbc1
# Procedure, shortened: as §1
# CaBem1-D1 = target: CaBem1-D1
# Procedure, shortened: as §1
# CaBzz1-D1 = target: CaBzz1-D1
# Procedure, shortened: as §1
# CaBzz1-D2 = target: CaBzz1-D2
# Procedure, shortened: as §1
# CaCyk3 = target: CaCyk3
# Procedure, shortened: as §1
# CaFus1 = target: CaFus1
# Procedure, shortened: as §1
# CaHof1 = target: CaHof1
# Procedure, shortened: as §1
# CaHse1 = target: CaHse1
# Procedure, shortened: as §1
# CaLsb1 = target: CaLsb1
# Procedure, shortened: as §1
# CaLsb4 = target: CaLsb4
# Procedure, shortened: as §1
# CaMyo5 = target: CaMyo5
# Procedure, shortened: as §1
# CaNbp2 = target: CaNbp2
# Procedure, shortened: as §1
# CaRvs167 = target: CaRvs167
# Procedure, shortened: as §1
# CaRvs167-3 = target: CaRvs167-3
# Procedure, shortened: as §1
# CaSho1 = target: CaSho1
# Procedure, shortened: as §1
# CaSla1-D1-D2 = target: CaSla1-D1-D2
# Procedure, shortened: as §1
# CaSla1-D3 = target: CaSla1-D3
# Procedure, shortened: as §1
# ScAbp1 = target: ScAbp1
# Procedure, shortened: as §1
# ScBbc1 = target: ScBbc1
# Procedure, shortened: as §1
# ScBem1-D1 = target: ScBem1-D1
# Procedure, shortened: as §1
# ScBzz1-D1 = target: ScBzz1-D1
# Procedure, shortened: as §1
# ScBzz1-D2 = target: ScBzz1-D2
# Procedure, shortened: as §1
# ScCyk3 = target: ScCyk3
# Procedure, shortened: as §1
# ScFus1 = target: ScFus1
# Procedure, shortened: as §1
# ScHof1 = target: ScHof1
# Procedure, shortened: as §1
# ScHse1 = target: ScHse1
# Procedure, shortened: as §1
# ScLsb1 = target: ScLsb1
# Procedure, shortened: as §1
# ScLsb2 = target: ScLsb2
# Procedure, shortened: as §1
# ScLsb3 = target: ScLsb3
# Procedure, shortened: as §1
# ScLsb4 = target: ScLsb4
# Procedure, shortened: as §1
# ScMyo3 = target: ScMyo3
# Procedure, shortened: as §1
# ScMyo5 = target: ScMyo5
# Procedure, shortened: as §1
# ScNbp2 = target: ScNbp2
# Procedure, shortened: as §1
# ScPex13 = target: ScPex13
# Procedure, shortened: as §1
# ScRvs167 = target: ScRvs167
# Procedure, shortened: as §1
# ScSho1 = target: ScSho1
# Procedure, shortened: as §1
# ScSla1-D1-D2 = target: ScSla1-D1-D2
# Procedure, shortened: as §1
# ScSla1-D3 = target: ScSla1-D3
# Procedure, shortened: as §1
# SpAbp1-D1 = target: SpAbp1-D1
# Procedure, shortened: as §1
# SpBbc1 = target: SpBbc1
# Procedure, shortened: as §1
# SpBzz1-D1 = target: SpBzz1-D1
# Procedure, shortened: as §1
binder,measurement,setting,value
DGNEEKPLLPTRPNK,SPOT peptide array binding signal intensity,AgAbp1,≤ 0
same,SPOT peptide array binding signal intensity,AgBbc1,977
same,SPOT peptide array binding signal intensity,AgBem1-D1,≤ 0
same,SPOT peptide array binding signal intensity,AgBzz1-D1,9.5
same,SPOT peptide array binding signal intensity,AgBzz1-D2,17.5
same,SPOT peptide array binding signal intensity,AgCyk3,≤ 0
same,SPOT peptide array binding signal intensity,AgFus1,≤ 0
same,SPOT peptide array binding signal intensity,AgHof1,23.8
same,SPOT peptide array binding signal intensity,AgHse1,≤ 0
same,SPOT peptide array binding signal intensity,AgLsb1,47.2
same,SPOT peptide array binding signal intensity,AgLsb4,1730
same,SPOT peptide array binding signal intensity,AgMyo5,0.25
same,SPOT peptide array binding signal intensity,AgNbp2,≤ 0
same,SPOT peptide array binding signal intensity,AgRvs167,43.8
same,SPOT peptide array binding signal intensity,AgSho1,≤ 0
same,SPOT peptide array binding signal intensity,AgSla1-D1-D2,≤ 0
same,SPOT peptide array binding signal intensity,AgSla1-D3,≤ 0
same,SPOT peptide array binding signal intensity,CaAbp1-D1,≤ 0
same,SPOT peptide array binding signal intensity,CaAbp1-D2,≤ 0
same,SPOT peptide array binding signal intensity,CaBbc1,844
same,SPOT peptide array binding signal intensity,CaBem1-D1,≤ 0
same,SPOT peptide array binding signal intensity,CaBzz1-D1,18
same,SPOT peptide array binding signal intensity,CaBzz1-D2,1.75
same,SPOT peptide array binding signal intensity,CaCyk3,7
same,SPOT peptide array binding signal intensity,CaFus1,≤ 0
same,SPOT peptide array binding signal intensity,CaHof1,0.5
same,SPOT peptide array binding signal intensity,CaHse1,6.38
same,SPOT peptide array binding signal intensity,CaLsb1,≤ 0
same,SPOT peptide array binding signal intensity,CaLsb4,3160
same,SPOT peptide array binding signal intensity,CaMyo5,≤ 0
same,SPOT peptide array binding signal intensity,CaNbp2,4.5
same,SPOT peptide array binding signal intensity,CaRvs167,382
same,SPOT peptide array binding signal intensity,CaRvs167-3,22
same,SPOT peptide array binding signal intensity,CaSho1,1.5
same,SPOT peptide array binding signal intensity,CaSla1-D1-D2,≤ 0
same,SPOT peptide array binding signal intensity,CaSla1-D3,≤ 0
same,SPOT peptide array binding signal intensity,ScAbp1,≤ 0
same,SPOT peptide array binding signal intensity,ScBbc1,306
same,SPOT peptide array binding signal intensity,ScBem1-D1,6.5
same,SPOT peptide array binding signal intensity,ScBzz1-D1,34.2
same,SPOT peptide array binding signal intensity,ScBzz1-D2,≤ 0
same,SPOT peptide array binding signal intensity,ScCyk3,≤ 0
same,SPOT peptide array binding signal intensity,ScFus1,≤ 0
same,SPOT peptide array binding signal intensity,ScHof1,41.6
same,SPOT peptide array binding signal intensity,ScHse1,15
same,SPOT peptide array binding signal intensity,ScLsb1,209
same,SPOT peptide array binding signal intensity,ScLsb2,10
same,SPOT peptide array binding signal intensity,ScLsb3,7260
same,SPOT peptide array binding signal intensity,ScLsb4,4200
same,SPOT peptide array binding signal intensity,ScMyo3,0.5
same,SPOT peptide array binding signal intensity,ScMyo5,8.12
same,SPOT peptide array binding signal intensity,ScNbp2,≤ 0
same,SPOT peptide array binding signal intensity,ScPex13,855
same,SPOT peptide array binding signal intensity,ScRvs167,871
same,SPOT peptide array binding signal intensity,ScSho1,≤ 0
same,SPOT peptide array binding signal intensity,ScSla1-D1-D2,≤ 0
same,SPOT peptide array binding signal intensity,ScSla1-D3,≤ 0
same,SPOT peptide array binding signal intensity,SpAbp1-D1,≤ 0
same,SPOT peptide array binding signal intensity,SpBbc1,0.5
same,SPOT peptide array binding signal intensity,SpBzz1-D1,≤ 0

# From the supplement of paper PMC4466140
